A short description of test [1]: ATG_TAL_CIS: Attagene CIS-FACTORIAL HepG2 Assay for human TAL Basal Promoter (AID 2282966; active means hit-call score of the fitted dose curve at least 0.9, where 1 is the maximum; inactive means score below 0.9;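 further: background control endpoint measuring basal TAL promoter reporter mRNA not a specific factor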). The following applies: HepG2 Attagene cis-factorial TAL promoter reporter; actives raise or lower the signal. The method, boiled down:
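Basal-promoter background-control endpoint from a multiplexed HepG2 reporter panel. Cells were exposed 24 h, then reporter mRNA was read by RT-PCR/CE fluorescence and fitted in both directions relative to DMSO.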

The nature of test [2]: ATG_TGFb_CIS: Attagene CIS-FACTORIAL HepG2 Assay for human Transforming Growth Factor (TGF) (AID 2282967; active means hit-call score of the fitted dose curve at least 0.9, where 1 is the maximum; inactive means score below 0.9). Conditions: HepG2 Attagene CIS TGFb reporter, mRNA transcription; actives raise or lower the signal. The essentials: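 Bidirectional fitting relative to DMSO gave the endpoint. Underlying data: reporter mRNA from HepG2 cells carrying transiently transfected cis-regulated reporter constructs, harvested 24 h after dosing and analyzed by RT-PCR and capillary electrophoresis.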

The nature of test [3]: ATG_VDRE_CIS: Attagene CIS-FACTORIAL HepG2 Assay for human Vitamin D Receptor Element (VDRE) (AID 2282968; active means hit-call score of the fitted dose curve at least 0.9, where 1 is the maximum; inactive means score below 0.9). Conditions: HepG2 VDRE cis-reporter transcription, actives raise or lower the signal. The essentials:
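Readout is VDRE-driven reporter mRNA reflecting endogenous factor activity in human HepG2 cells, sampled 24 h post-dose. Quantification used labelled RT-PCR products separated by capillary electrophoresis; bidirectional analysis relative to DMSO.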

A short description of test [4]: ATG_M_19_TRANS: Attagene TRANS-FACTORIAL HepG2 Assay for M19 Transcription Factor (Internal Marker) (AID 2282974). The following applies: HepG2 Attagene TRANS-FACTORIAL M19 internal marker reporter. The essentials: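 Measured here: internal-marker reporter transcript from HepG2 cells transfected with MRTUs, harvested at 24 h. cDNA PCR products were 6-FAM labelled by primer extension, cut with HpaI for 2 h at 37 C, and resolved by CE.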

A short description of test [5]: ATG_GAL4_TRANS: Attagene TRANS-FACTORIAL HepG2 Assay for GAL4 (Internal Marker) (AID 2282976). The following applies: HepG2 Attagene TRANS GAL4 internal marker reporter. The method, boiled down:
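Background-control readout: GAL4-UAS reporter transcript in transiently transfected HepG2 cells after 24 h compound exposure. Measured by RT-PCR, 6-FAM primer extension, HpaI digest and capillary electrophoresis; gain-of-signal fit versus DMSO.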

For test [6], the target named is Bile acid receptor (Homo sapiens) (UniProt Q96RI1). Description: ATG_FXR_TRANS: Attagene TRANS-FACTORIAL HepG2 Assay for Farnesoid X Receptor (FXR) (AID 2282979).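 Further: hits raise reporter mRNA above DMSO so AC50 marks FXR activation.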 Conditions: HepG2 Attagene TRANS FXR-GAL4 reporter transcription. The method, boiled down:
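HepG2 cells were transiently transfected with GAL4-UAS reporters driven by chimeric NR-Gal4 proteins and dosed for 24 h. Reporter mRNA was quantified by RT-PCR, fluorescent labelling, HpaI digestion and capillary electrophoresis, with gain of signal scored versus DMSO.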

For test [7], the target named is Oxysterols receptor LXR-alpha (Homo sapiens) (UniProt Q13133). Description: ATG_LXRa_TRANS: Attagene TRANS-FACTORIAL HepG2 Assay for human Liver X Receptor alpha (LXRa) (AID 2282980). The following applies: HepG2 Attagene TRANS reporter, LXRa transactivation. The essentials: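 HepG2 cells transiently transfected with GAL4-UAS reporter units for chimeric NR-Gal4 proteins, exposed to chemicals for 24 h. Reporter mRNA quantified by RT-PCR and capillary electrophoresis; gain of signal fitted relative to DMSO.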
Oxysterols receptor LXR-alpha (Homo sapiens), sequence (Q13133 whole entry, looked up, the tested form may be a part): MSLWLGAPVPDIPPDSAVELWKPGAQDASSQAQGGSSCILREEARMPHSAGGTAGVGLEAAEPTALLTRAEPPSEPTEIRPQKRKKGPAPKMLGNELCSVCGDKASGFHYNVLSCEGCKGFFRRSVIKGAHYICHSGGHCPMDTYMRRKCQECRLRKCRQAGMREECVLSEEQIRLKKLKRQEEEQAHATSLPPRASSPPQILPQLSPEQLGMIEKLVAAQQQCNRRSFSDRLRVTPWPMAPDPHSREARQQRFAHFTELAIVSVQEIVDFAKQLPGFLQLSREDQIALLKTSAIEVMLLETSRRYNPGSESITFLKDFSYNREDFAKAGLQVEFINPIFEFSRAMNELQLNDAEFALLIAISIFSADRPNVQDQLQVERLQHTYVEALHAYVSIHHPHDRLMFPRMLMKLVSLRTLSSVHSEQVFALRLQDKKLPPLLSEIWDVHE

Test [8] addresses Oxysterols receptor LXR-beta (Homo sapiens) (UniProt P55055). The test is described as follows: ATG_LXRb_TRANS: Attagene TRANS-FACTORIAL HepG2 Assay for human Liver X Receptor beta (LXRb) (AID 2282981). Conditions: HepG2 Attagene TRANS GAL4-LXRb reporter, mRNA. The method, boiled down:
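After 24 h chemical treatment of transfected HepG2 cells carrying exogenous NR-Gal4 chimeras, reporter mRNA was quantified by fluorescent RT-PCR and capillary electrophoresis; activity taken as increase over DMSO controls.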

Test [9] in a line: ATG_M_06_TRANS: Attagene TRANS-FACTORIAL HepG2 Assay for M06 Transcription Factor (Internal Marker) (AID 2282983).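 Further: reporter transcript level by RT-PCR then capillary electrophoresis fluorescence.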 The following applies: HepG2 Attagene TRANS M06 internal marker reporter. The essentials:
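mRNA levels of a reporter transcript, quantified as FAM fluorescence on capillary electrophoresis, served as readout. HepG2 cells expressing exogenous GAL4-chimera reporter constructs were exposed for 24 h. Gain of signal over DMSO was evaluated.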

In test [10] the target is Transcriptional activator Myb (Homo sapiens) (UniProt P10242). Description: ATG_Myb_CIS: Attagene CIS-FACTORIAL HepG2 Assay for human Myeloblastosis (Myb) Proto-Oncogene Transcription Factor (AID 2282986; active means hit-call score of the fitted dose curve at least 0.9, where 1 is the maximum; inactive means score below 0.9). The following applies: HepG2 Attagene CIS-FACTORIAL Myb reporter transcription; actives raise or lower the signal. The essentials:
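Fluorescence signals from capillary electrophoresis of RT-PCR-amplified reporter cDNA give the read-out. Cells: HepG2 transfected with multiple cis-regulated reporter units. Exposure lasts 24 hours; DMSO defines baseline for gain or loss of signal.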

Test [11] concerns the target Nuclear respiratory factor 1 (Homo sapiens) (UniProt Q16656). The test is described as follows: ATG_NRF1_CIS: Attagene CIS-FACTORIAL HepG2 Assay for human Nuclear Respiratory Factor 1 (NRF1) Orphan Gene (AID 2282987; active means hit-call score of the fitted dose curve at least 0.9, where 1 is the maximum; inactive means score below 0.9). The following applies: HepG2 NRF1 cis-element reporter, Attagene multiplex; actives raise or lower the signal. The essentials: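 Transcriptional reporter readout, one component of a 52-endpoint multiplexed HepG2 panel. Exposure 24 h; mRNA detected via RT-PCR and fluorescent capillary electrophoresis; fitting in both directions against DMSO.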

Test [12] in a line: ATG_NFI_CIS: Attagene CIS-FACTORIAL HepG2 Assay for human Nuclear Factor I (NFI) (AID 2282989; active means hit-call score of the fitted dose curve at least 0.9, where 1 is the maximum; inactive means score below 0.9). Conditions: HepG2 cis-regulatory reporter, NFI response element transcription; actives raise or lower the signal. The method, boiled down:
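Cells: human liver HepG2, transiently transfected with promoter-regulated reporter transcription units. Exposure 24 h. Detection: fluorescent RT-PCR products separated by capillary electrophoresis, normalised to DMSO negative control.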

Test [13] has as its target Glucocorticoid receptor (Homo sapiens) (UniProt P04150). Description: ATG_GR_TRANS: Attagene TRANS-FACTORIAL HepG2 Assay for human Glucocorticoid Receptor (GR) (AID 2282978).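 Further: activators score as hits since higher reporter transcript over DMSO is fitted.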 Conditions: HepG2 Attagene TRANS GR reporter, mRNA transcription. The method, boiled down: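 Measurement of GAL4-UAS-driven reporter mRNA in human HepG2 liver cells 24 h post-dosing, using RT-PCR with fluorescent labelling and capillary electrophoresis; the transfected constructs report exogenous NR-GAL4 chimera activity, fitted upward against DMSO.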

The nature of test [14]: ATG_M_32_TRANS: Attagene TRANS-FACTORIAL HepG2 Assay for M32 Transcription Factor (Internal Marker) (AID 2282984). The following applies: HepG2 Attagene TRANS M32 internal marker reporter. The method, boiled down:
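Internal background reporter in transfected HepG2: after 24 h chemical exposure, RNA reverse-transcribed, reporter cDNA amplified, fluorescently labelled and HpaI-cut, then sized by capillary electrophoresis. Gain of signal fitted against DMSO control.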

For test [15], the target named is Nuclear receptor subfamily 1 group I member 3 (Homo sapiens) (UniProt Q14994). Description: ATG_CAR_TRANS: Attagene TRANS-FACTORIAL HepG2 Assay for human Constitutive Androstane Receptor (CAR) (AID 2282969).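 Further: activators raise reporter mRNA above DMSO so AC50 marks induction.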 The following applies: HepG2 Attagene TRANS-FACTORIAL CAR reporter. The essentials:
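Signal is reporter mRNA induction relative to DMSO, measured 24 h after dosing by RT-PCR with fluorescent primer extension and capillary electrophoresis. Human HepG2 liver cells carried transiently transfected chimeric NR-Gal4/GAL4-UAS reporter constructs.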

In test [16] the target is Steroid hormone receptor ERR1 (Homo sapiens) (UniProt P11474). Description: ATG_ERRa_TRANS: Attagene TRANS-FACTORIAL HepG2 Assay for human Estrogen-Related Receptor alpha (ERRa) (AID 2282971). The following applies: HepG2 Attagene TRANS reporter, ERRa transactivation. The essentials: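 HepG2 cells transiently transfected with GAL4-UAS reporter units and chimeric NR-Gal4 constructs; after 24 hour compound incubation, reporter mRNA quantified by RT-PCR, fluorescent labelling and capillary electrophoresis, gain of signal versus DMSO.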

Test [17] addresses X-box-binding protein 1 (Homo sapiens) (UniProt P17861). The test is described as follows: ATG_Xbp1_CIS: Attagene CIS-FACTORIAL HepG2 Assay for human X-box Binding Protein 1 (XBP1) (AID 2282972; active means hit-call score of the fitted dose curve at least 0.9, where 1 is the maximum; inactive means score below 0.9). Conditions: HepG2 XBP1 cis-element reporter, Attagene multiplex; actives raise or lower the signal. The essentials:
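Read-out: fluorescent reporter mRNA fragments resolved by capillary electrophoresis after RT-PCR. Human HepG2 liver cells carried transfected cis-promoter reporter units and were exposed to chemicals for 24 hours. Gain or loss of signal fitted relative to DMSO baseline.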

Test [18] has as its target Hepatocyte nuclear factor 4-alpha (Homo sapiens) (UniProt P41235). Description: ATG_HNF4a_TRANS: Attagene TRANS-FACTORIAL HepG2 Assay for human Hepatocyte Nuclear Factor 4 alpha (HNF4a) (AID 2282982). The following applies: HepG2 HNF4a transactivation reporter, mRNA readout. The method, boiled down:
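Activity of an exogenous HNF4a–Gal4 fusion scored as induced GAL4-UAS reporter transcripts after 24 h chemical exposure of transfected human HepG2 cells. Read-out via RT-PCR with 6-FAM labelling and capillary electrophoresis; rise over DMSO baseline.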

For test [19], the target named is Nuclear receptor subfamily 4 group A member 2 (Homo sapiens) (UniProt P43354). Description: ATG_NURR1_TRANS: Attagene TRANS-FACTORIAL HepG2 Assay for human Nuclear Receptor Related Protein 1 (NURR1) (AID 2282985). The following applies: HepG2 Attagene TRANS reporter, mRNA readout. The essentials:
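Reporter transcript induction, measured by RT-PCR with fluorescent labelling, HpaI digestion and capillary electrophoresis, after 24 hr dosing of human HepG2 cells transiently expressing an exogenous NR-Gal4 fusion with GAL4-UAS-driven reporters; DMSO as baseline.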

Test [20] deals with Estrogen-related receptor gamma (Homo sapiens) (UniProt P62508). Description: ATG_ERRg_TRANS: Attagene TRANS-FACTORIAL HepG2 Assay for human Estrogen-Related Receptor gamma (ERRg) (AID 2282977).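 Further: hits increase reporter signal over DMSO so potencies reflect activators.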 Conditions: HepG2 Attagene TRANS reporter, ERRg transactivation. The essentials: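 Exogenous NR-Gal4 chimera activity measured as reporter transcript induction after 24 h in transiently transfected HepG2 cells. RNA reverse-transcribed, PCR-amplified, 6-FAM-labelled and resolved by capillary electrophoresis; increase over DMSO baseline.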

Results filed as inconclusive are left out. The source made the active and inactive calls. How the source made its calls, unless noted: active means hit-call score of the fitted dose curve at least 0.9, where 1 is the maximum; inconclusive means response in the unintended direction; inactive means score below 0.9.

For orientation: AC50 means the concentration giving half of the maximal activity seen.

Bile acid receptor (Homo sapiens), sequence (Q96RI1 whole entry, looked up, the tested form may be a part): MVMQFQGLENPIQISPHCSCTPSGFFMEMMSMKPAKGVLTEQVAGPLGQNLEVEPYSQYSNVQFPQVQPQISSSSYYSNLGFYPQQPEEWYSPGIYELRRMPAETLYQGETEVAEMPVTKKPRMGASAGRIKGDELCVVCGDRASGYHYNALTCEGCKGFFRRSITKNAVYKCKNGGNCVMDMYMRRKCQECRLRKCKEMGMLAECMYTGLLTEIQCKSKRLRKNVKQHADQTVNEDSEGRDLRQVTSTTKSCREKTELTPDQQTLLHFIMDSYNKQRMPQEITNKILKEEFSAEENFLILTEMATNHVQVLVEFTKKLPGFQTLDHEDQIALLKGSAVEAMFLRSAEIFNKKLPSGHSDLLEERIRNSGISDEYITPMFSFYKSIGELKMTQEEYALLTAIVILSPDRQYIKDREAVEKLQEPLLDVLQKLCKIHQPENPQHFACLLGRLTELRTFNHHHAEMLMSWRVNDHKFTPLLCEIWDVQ
Nuclear respiratory factor 1 (Homo sapiens), sequence (Q16656 whole entry, looked up): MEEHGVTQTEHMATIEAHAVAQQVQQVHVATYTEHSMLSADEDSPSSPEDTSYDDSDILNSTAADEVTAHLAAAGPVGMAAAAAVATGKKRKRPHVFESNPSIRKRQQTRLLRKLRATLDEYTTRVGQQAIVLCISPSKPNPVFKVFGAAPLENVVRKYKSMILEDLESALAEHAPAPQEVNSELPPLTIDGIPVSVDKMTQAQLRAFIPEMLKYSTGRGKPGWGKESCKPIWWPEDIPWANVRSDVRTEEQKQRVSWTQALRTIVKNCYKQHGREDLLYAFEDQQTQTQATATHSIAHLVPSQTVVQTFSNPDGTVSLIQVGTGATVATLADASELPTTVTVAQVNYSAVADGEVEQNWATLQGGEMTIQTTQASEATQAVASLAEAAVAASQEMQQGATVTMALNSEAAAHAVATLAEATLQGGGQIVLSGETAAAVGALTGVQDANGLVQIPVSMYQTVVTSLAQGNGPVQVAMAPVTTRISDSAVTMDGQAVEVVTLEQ
Transcriptional activator Myb (Homo sapiens), sequence (P10242 whole entry, looked up): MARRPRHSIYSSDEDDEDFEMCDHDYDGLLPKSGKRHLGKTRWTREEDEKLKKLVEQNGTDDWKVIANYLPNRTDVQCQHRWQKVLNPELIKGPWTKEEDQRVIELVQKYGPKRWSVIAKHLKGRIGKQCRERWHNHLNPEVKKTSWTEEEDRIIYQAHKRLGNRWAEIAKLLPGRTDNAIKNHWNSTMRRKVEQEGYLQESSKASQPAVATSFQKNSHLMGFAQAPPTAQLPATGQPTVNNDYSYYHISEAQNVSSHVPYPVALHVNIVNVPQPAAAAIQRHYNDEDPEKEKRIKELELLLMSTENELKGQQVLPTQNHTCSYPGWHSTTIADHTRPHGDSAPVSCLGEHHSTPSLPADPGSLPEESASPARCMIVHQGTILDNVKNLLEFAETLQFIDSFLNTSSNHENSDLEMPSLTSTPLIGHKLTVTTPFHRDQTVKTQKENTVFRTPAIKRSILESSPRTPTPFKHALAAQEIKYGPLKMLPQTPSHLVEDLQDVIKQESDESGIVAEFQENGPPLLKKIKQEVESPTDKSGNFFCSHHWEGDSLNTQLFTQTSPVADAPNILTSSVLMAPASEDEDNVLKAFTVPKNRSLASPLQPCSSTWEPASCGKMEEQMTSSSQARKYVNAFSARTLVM
Oxysterols receptor LXR-beta (Homo sapiens), sequence (P55055 whole entry, looked up, the tested form may be a part): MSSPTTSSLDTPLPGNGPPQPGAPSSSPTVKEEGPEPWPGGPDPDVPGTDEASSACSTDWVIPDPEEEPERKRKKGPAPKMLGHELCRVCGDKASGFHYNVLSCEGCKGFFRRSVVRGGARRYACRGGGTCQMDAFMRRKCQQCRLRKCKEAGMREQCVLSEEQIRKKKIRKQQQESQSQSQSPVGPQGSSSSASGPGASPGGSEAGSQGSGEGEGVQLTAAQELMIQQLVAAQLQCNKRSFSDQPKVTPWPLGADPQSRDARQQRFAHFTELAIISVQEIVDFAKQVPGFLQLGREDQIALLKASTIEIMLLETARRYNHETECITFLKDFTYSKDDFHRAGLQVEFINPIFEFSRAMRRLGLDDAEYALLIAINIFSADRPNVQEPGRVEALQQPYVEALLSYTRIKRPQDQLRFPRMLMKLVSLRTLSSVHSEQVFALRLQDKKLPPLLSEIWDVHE
Hepatocyte nuclear factor 4-alpha (Homo sapiens), sequence (P41235 whole entry, looked up, the tested form may be a part): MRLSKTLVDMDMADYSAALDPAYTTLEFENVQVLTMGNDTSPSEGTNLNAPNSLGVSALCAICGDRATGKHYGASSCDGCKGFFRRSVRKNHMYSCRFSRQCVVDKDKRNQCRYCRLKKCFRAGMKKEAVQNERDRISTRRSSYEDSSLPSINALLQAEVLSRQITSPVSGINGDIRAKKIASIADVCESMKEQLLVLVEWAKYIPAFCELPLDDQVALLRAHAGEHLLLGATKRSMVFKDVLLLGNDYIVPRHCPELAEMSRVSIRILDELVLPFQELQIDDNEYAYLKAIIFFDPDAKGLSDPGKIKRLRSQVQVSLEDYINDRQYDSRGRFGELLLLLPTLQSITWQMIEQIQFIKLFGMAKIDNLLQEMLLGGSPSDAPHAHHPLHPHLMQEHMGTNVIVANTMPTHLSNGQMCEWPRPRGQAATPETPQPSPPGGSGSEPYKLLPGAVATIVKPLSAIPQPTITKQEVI
X-box-binding protein 1 (Homo sapiens), sequence (P17861 whole entry, looked up, the tested form may be a part): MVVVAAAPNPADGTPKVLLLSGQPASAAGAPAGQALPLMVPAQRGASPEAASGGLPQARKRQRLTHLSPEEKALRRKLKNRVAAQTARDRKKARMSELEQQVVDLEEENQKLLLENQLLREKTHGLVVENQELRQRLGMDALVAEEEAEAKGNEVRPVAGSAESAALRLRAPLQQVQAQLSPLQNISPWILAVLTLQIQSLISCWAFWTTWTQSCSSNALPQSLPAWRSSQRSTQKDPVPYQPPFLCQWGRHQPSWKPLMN
Nuclear receptor subfamily 4 group A member 2 (Homo sapiens), sequence (P43354 whole entry, looked up, the tested form may be a part): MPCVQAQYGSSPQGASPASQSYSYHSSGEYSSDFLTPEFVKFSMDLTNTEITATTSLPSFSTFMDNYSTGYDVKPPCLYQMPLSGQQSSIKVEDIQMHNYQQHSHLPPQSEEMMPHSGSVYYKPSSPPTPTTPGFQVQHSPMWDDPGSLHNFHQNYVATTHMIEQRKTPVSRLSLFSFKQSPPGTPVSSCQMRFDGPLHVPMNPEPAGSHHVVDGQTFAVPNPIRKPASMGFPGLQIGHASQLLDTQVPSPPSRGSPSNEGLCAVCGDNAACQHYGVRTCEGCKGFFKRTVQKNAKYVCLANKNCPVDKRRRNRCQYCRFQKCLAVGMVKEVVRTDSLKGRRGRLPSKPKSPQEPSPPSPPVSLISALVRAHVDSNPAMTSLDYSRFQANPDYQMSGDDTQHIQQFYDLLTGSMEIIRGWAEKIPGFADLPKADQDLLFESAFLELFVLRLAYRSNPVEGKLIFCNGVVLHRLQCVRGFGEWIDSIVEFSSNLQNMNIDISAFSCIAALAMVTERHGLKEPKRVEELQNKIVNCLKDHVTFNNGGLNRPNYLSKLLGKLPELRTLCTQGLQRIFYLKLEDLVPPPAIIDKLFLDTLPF
Nuclear receptor subfamily 1 group I member 3 (Homo sapiens), sequence (Q14994 whole entry, looked up, the tested form may be a part): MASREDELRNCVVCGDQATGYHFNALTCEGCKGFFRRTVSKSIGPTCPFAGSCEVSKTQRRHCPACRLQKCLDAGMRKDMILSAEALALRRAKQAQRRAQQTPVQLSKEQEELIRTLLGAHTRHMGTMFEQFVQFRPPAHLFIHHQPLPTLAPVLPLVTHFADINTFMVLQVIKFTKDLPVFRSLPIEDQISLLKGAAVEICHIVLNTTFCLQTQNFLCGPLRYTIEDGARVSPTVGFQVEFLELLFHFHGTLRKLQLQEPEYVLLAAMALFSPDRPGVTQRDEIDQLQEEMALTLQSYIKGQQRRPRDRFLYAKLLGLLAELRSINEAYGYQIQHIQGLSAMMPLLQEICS
Glucocorticoid receptor (Homo sapiens), sequence (P04150 whole entry, looked up, the tested form may be a part): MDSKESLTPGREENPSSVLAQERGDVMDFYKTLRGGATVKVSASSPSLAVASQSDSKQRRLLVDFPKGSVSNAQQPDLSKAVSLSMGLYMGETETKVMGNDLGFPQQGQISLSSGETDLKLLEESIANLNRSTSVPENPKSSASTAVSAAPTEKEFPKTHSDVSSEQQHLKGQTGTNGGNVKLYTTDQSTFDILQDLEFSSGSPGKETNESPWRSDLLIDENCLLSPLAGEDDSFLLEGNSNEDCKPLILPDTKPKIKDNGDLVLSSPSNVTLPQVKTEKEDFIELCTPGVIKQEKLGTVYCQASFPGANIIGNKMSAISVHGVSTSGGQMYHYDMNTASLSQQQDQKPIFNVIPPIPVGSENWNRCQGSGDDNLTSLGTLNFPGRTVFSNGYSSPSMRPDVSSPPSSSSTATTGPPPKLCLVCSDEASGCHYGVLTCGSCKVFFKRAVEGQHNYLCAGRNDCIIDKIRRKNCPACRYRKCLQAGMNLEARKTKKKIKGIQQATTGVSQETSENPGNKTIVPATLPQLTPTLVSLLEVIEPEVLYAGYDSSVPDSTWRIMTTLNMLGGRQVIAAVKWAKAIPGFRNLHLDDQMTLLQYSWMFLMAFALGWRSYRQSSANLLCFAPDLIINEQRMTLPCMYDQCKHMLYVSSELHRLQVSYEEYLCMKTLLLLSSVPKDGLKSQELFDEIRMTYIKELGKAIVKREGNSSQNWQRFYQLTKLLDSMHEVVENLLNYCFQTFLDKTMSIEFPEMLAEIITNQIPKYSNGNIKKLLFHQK

For `CCC1(C)NC(=O)NC1=O` (stereo not given), the outcome in test [1], in [2], in test [3], in test [4], in test [5] and in test [6] was inactive. Also, the call in test [7], in test [8], in [9], in test [10], in test [11] and in test [12] was inactive.
Regarding `CCCCCCCCCC(C)C=O` (stereo not given), the call in test [1], in test [2], in [3], in test [4], in test [13] and in test [7] was inactive. Also, the compound was classed as inactive in test [14], in test [10], in test [11] and in [12].
With `CCCCCCCC(=O)OCC(O)CO` (stereo not given), the result in [1], in test [2], in [15], in test [16], in test [17] and in [4] was inactive. In addition, the call in test [13], in test [8], in [18], in [19] and in [11] was inactive.
As for `COC(=O)Nc1ccc(Cl)c(Cl)c1`, the call in test [1], in test [2], in test [6], in test [8], in [18] and in test [9] was inactive. Also, the call in [14], in [10], in test [11] and in [12] was inactive. For the same compound, the results for the half-maximal activity concentration (AC50) in [3], in [17] and in test [19] were 43.7 µM (active), 26.7 µM (active) and 79.9 µM (active), respectively.
For the compound `COC(CC(C)CCCC(C)(C)O)OC` (stereo not given), the compound was classed as inactive in [1], in [2], in test [3], in test [4], in test [5] and in test [7]. In addition, the call in [18], in test [10], in [11] and in [12] was inactive.
With `CC(=O)Nc1ccc(C(=O)CCl)cc1`, the compound was classed as inactive in [1], in test [2], in test [18], in test [9], in test [19] and in [11]. Also, the values for the AC50 in test [3] and in test [17] were 8.84 µM (active) and 7.85 µM (active), respectively.
For `O=C1OC(=O)c2c(Cl)c(Cl)c(Cl)c(Cl)c21`, the result in [1], in test [2], in test [15], in test [16], in [4] and in test [5] was inactive. In addition, the compound was called inactive in [20], in test [6], in [8], in [18], in test [14] and in test [19]. Besides, the compound was classed as inactive in [10] and in test [11].
For the compound `Cc1cc(CCC(=O)OCCOCCOCCOC(=O)CCc2cc(C)c(O)c(C(C)(C)C)c2)cc(C(C)(C)C)c1O`, the result in test [1], in [2], in test [15], in [17], in [4] and in test [5] was inactive. The compound was called inactive in test [13], in [6], in test [7], in test [18], in test [9] and in test [19]. Also, the call in [10], in test [11] and in test [12] was inactive.
Take `CN(C)C(=O)Nc1ccc(Oc2ccc(Cl)cc2)cc1`: the call in [1], in test [2], in test [3], in test [17], in test [13] and in test [8] was inactive. Besides, the result in [9], in test [14], in test [19], in test [10], in test [11] and in [12] was inactive.

Source of the values: PubChem BioAssay (EPA / NIEHS).
